According to the supplement of paper PMC11732987, “Enantioselective OTUD7B fragment discovery through chemoproteomics screening and high-throughput optimisation” (Communications Chemistry, 2025):

Tests used:
Assay in all cases: log2 ratio of Biotin-Ahx-Ub-VS probe labelling (fragment/DMSO); higher = less target engagement (more negative = stronger competition), active = hit call of the paper (q ≤ 0.05, log2 ratio ≤ -1)
Conditions in all cases: compound concentration: 200 uM; treatment time: 3 h
[1] = molecular target: USP34 (UniProt Q70CQ2)
In short: (§1)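 Each value is an average log2 ratio of fragment to vehicle, tested by unpaired t-test. The underlying Spectronaut label-free quantities were global-median-normalised, and only proteins with ≥2 unique peptides were included. Triplicate HEK293T lysate samples (495 µg) were exposed to fragment at 200 µM or vehicle for 3 h, then to Biotin-Ahx-Ub-VS at 0.5 µM final for 1 h, before NeutrAvidin enrichment of labelled DUBs, LysC and trypsin digestion, and diaPASEF LC-MS/MS.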

[2] = molecular target: T1, USP36 (UniProt Q9P275)
T1 sequence (whole entry): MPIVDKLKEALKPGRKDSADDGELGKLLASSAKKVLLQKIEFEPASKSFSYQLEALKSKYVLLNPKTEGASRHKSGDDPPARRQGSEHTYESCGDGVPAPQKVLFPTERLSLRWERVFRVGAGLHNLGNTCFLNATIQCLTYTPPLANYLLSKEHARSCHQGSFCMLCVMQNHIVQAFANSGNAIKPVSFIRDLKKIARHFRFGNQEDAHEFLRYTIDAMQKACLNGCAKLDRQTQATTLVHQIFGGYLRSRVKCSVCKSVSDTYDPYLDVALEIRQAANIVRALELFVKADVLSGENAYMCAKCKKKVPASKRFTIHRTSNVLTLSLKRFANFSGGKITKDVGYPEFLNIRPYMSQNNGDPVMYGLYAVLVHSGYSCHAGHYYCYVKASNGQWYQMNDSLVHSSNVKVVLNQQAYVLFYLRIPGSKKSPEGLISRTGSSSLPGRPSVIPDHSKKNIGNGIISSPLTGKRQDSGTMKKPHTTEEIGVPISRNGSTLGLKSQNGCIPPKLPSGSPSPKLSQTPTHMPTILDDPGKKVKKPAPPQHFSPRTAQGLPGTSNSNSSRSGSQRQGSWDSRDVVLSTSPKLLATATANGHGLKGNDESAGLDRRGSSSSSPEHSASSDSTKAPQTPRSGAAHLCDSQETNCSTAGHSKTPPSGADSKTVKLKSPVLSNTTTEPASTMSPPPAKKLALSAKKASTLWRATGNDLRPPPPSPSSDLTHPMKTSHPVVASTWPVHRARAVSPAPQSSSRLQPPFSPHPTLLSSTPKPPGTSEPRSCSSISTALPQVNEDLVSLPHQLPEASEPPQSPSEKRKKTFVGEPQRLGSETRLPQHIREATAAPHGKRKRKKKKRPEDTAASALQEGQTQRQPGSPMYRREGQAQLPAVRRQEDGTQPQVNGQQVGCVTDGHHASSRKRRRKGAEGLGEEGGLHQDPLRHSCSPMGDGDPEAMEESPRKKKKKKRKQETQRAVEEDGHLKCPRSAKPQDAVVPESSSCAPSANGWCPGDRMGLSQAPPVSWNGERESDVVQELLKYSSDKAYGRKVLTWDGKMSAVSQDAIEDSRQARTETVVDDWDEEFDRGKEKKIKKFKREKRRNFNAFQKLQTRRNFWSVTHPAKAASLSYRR
In short: as §1

[3] = molecular target: T2, USP38 (UniProt Q8NB14)
T2 sequence (whole entry): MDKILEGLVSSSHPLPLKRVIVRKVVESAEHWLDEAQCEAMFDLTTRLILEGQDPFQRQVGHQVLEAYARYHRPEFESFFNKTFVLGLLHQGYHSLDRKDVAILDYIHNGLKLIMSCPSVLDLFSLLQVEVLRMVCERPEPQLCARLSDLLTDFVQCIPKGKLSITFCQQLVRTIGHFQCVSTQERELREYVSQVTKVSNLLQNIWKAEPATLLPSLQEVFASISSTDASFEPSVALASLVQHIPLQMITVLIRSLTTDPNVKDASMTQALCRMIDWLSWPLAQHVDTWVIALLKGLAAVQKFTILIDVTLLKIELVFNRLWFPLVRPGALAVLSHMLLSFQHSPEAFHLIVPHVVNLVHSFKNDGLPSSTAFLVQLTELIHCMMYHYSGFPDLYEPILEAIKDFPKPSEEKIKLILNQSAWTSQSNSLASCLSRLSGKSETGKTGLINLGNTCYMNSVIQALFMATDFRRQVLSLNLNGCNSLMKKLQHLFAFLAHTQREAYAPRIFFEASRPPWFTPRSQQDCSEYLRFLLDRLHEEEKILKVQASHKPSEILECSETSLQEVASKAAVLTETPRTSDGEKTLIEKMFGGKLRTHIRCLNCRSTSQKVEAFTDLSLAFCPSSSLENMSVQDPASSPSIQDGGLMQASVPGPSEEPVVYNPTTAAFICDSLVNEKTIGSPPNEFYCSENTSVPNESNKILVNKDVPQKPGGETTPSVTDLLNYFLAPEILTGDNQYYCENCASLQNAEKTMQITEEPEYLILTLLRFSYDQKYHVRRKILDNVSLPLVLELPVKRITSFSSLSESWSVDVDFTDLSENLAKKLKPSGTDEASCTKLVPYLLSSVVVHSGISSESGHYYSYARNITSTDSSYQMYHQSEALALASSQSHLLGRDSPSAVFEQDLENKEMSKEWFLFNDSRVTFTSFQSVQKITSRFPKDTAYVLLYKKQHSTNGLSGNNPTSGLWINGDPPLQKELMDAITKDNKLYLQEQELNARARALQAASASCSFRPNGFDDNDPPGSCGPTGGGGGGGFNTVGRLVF
In short: as §1

[4] = molecular target: T3, USP39 (UniProt Q53GS9)
T3 sequence (whole entry): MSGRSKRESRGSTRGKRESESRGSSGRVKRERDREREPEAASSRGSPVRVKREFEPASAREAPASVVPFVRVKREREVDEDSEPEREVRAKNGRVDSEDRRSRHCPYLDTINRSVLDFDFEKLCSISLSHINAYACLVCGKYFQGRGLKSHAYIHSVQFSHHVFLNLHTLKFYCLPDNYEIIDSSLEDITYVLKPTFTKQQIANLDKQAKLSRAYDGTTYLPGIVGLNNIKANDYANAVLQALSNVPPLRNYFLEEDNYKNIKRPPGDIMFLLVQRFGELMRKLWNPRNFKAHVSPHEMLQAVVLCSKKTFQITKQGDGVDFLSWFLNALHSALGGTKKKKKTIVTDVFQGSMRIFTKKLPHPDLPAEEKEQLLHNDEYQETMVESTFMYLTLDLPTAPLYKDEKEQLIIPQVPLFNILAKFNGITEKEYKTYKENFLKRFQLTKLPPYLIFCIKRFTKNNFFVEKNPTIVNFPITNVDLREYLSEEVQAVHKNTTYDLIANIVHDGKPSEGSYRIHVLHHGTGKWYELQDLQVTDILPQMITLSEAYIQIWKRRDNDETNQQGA
In short: as §1

[5] = molecular target: T4, USP4 (UniProt Q13107)
T4 sequence (whole entry): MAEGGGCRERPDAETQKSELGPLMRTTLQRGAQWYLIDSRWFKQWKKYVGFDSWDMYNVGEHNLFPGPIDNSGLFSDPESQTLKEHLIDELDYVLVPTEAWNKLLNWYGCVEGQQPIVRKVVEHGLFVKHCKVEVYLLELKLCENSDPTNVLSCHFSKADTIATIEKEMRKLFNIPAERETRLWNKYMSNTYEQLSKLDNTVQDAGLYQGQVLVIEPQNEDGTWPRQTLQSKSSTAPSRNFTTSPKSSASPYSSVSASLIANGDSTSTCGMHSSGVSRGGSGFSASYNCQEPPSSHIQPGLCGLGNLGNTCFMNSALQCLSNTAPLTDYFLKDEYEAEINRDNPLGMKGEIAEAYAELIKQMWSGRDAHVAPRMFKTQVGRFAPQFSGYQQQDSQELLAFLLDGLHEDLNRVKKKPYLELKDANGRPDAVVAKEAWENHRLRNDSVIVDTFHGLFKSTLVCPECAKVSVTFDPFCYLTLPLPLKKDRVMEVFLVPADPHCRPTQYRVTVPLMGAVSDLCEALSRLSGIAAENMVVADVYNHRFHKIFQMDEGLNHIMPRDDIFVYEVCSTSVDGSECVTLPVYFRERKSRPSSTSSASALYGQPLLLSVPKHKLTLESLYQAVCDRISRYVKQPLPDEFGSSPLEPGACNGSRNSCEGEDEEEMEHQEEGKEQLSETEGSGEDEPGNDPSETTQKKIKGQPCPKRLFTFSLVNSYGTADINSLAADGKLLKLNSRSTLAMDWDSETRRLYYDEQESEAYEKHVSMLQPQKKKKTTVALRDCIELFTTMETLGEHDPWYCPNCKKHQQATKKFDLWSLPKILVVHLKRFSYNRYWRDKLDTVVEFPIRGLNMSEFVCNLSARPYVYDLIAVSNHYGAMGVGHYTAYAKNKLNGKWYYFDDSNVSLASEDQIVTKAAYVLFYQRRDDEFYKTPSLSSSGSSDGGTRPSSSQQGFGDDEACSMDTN
In short: as §1

Measured: log2 ratio of Biotin-Ahx-Ub-VS probe labelling

Chain of USP34 (Q70CQ2 whole entry, the tested form may be a part): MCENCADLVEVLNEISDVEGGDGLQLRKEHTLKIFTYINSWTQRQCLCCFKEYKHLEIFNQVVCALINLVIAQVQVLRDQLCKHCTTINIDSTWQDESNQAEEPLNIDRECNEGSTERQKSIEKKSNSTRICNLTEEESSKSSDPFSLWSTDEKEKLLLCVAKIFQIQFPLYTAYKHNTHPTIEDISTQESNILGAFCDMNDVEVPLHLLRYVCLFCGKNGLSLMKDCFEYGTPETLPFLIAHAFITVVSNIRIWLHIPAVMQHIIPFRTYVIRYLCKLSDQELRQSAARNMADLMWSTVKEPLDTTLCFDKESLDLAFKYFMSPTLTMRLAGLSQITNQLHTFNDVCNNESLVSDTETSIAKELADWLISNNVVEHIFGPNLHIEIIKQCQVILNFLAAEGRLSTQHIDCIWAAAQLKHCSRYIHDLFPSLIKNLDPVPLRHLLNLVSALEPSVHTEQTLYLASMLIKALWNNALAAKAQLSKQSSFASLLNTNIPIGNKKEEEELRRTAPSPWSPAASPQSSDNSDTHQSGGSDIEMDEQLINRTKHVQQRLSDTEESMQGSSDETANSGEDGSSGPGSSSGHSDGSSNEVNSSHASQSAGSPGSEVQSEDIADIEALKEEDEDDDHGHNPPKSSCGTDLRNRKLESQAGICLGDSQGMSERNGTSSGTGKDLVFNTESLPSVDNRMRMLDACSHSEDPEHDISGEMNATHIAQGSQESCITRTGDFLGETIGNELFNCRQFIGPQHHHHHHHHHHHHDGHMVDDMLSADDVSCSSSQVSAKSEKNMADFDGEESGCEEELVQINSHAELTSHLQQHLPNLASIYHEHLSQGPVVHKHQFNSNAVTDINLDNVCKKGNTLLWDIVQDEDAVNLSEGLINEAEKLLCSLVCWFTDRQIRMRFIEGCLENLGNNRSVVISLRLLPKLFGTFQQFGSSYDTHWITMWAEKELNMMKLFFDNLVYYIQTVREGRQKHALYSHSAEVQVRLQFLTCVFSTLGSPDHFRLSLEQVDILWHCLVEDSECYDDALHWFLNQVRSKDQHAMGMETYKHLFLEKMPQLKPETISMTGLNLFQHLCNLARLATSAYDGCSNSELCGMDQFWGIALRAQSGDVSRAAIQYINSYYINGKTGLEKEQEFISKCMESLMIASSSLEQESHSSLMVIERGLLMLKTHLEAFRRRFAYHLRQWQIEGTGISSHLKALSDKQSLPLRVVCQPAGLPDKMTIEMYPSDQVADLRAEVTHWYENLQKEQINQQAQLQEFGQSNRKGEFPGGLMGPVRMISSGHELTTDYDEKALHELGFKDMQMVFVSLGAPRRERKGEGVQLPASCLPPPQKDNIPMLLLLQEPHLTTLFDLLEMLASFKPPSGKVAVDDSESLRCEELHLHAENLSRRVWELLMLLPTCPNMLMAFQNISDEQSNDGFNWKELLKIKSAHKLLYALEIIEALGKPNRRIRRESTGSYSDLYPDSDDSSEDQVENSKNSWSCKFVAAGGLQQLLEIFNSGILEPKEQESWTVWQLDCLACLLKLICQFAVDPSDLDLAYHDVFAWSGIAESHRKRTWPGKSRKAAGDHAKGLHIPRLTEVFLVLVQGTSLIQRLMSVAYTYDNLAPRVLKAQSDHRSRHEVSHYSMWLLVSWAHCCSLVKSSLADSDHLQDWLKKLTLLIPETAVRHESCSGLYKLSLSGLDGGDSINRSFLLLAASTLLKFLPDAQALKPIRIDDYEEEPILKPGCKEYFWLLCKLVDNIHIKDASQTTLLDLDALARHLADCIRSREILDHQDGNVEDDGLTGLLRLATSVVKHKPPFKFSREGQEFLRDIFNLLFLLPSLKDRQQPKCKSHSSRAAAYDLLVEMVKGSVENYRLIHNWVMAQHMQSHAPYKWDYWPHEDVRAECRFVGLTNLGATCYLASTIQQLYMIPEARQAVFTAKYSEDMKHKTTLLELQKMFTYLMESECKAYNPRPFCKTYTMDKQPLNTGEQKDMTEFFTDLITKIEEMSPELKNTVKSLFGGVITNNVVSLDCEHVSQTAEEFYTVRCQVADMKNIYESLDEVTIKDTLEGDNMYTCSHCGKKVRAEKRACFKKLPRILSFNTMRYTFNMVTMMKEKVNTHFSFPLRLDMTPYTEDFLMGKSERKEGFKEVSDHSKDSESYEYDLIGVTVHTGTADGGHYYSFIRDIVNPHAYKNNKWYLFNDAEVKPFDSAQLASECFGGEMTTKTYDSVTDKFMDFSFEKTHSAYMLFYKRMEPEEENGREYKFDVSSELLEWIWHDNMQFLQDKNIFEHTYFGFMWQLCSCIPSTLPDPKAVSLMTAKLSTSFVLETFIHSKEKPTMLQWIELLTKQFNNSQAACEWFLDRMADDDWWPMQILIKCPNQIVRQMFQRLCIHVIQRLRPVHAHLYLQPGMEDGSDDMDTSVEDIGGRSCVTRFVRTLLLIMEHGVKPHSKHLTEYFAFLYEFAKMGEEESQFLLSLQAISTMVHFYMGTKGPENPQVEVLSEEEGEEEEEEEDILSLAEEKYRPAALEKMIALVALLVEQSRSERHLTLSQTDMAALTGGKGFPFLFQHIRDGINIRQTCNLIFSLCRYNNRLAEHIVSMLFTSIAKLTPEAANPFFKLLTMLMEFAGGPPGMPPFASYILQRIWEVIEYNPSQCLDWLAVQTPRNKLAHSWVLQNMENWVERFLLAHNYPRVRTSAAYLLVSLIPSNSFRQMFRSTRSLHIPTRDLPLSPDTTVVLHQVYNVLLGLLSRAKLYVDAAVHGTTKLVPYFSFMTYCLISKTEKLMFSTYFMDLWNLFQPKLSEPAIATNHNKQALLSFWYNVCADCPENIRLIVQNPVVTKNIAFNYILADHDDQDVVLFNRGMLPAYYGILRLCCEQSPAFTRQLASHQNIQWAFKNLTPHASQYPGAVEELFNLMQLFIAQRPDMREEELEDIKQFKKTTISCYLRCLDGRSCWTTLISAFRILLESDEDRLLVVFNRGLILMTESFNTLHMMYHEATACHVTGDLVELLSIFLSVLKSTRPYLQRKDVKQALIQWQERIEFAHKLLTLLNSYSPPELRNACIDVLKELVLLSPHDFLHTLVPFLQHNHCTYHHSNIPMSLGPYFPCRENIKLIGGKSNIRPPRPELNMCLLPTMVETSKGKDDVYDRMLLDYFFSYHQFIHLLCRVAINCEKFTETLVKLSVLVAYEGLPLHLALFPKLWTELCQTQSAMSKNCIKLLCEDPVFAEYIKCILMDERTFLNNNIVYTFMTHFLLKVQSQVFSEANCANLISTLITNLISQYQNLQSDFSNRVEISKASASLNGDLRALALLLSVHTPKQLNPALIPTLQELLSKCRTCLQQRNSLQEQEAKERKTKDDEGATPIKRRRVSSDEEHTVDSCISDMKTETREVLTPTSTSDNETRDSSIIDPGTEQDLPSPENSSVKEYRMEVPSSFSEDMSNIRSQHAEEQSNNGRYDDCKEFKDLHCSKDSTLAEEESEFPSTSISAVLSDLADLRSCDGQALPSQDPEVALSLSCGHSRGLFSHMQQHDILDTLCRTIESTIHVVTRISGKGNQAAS

O=C(CCl)NC1CCC2(CC1)OCCO2
inactive: [1] -0.314 | [2] -0.227 | [3] -0.0225 | [4] 0.0631 | [5] -0.0958
